# Assays:
# Settings in all cases: concentration: 1 μM, replicates: in singlicate; n = 1
# CAMK1 = test system: CAMK1
# CAMK2A = test system: CAMK2A
# CAMK2B = test system: CAMK2B
# CAMK2D = test system: CAMK2D
# CAMK2G = test system: CAMK2G
# CAMK4 = test system: CAMK4
# CAMKK1 = test system: CAMKK1
# CAMKK2 = test system: CAMKK2
# CASK = test system: CASK
# CDC2L1 = test system: T1, CDC2L1
# T1 construct: gene CDK11B
# CDC2L2 = test system: CDC2L2
# CDC2L5 = test system: T2, CDC2L5
# T2 construct: gene CDK13
# CDK11 = test system: T3, CDK11
# T3 construct: gene CDK19
# CDK2 = test system: CDK2
# CDK3 = test system: CDK3
# CDK4-cyclinD1 = test system: CDK4-cyclinD1
# CDK4-cyclinD3 = test system: CDK4-cyclinD3
# CDK4 = test system: CDK4
# CDK5 = test system: CDK5
# CDK7 = test system: CDK7
# 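Note: KINOMEscan kinase panel screen.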
SMILES,%Inh (CAMK1) [%],%Inh (CAMK2A) [%],%Inh (CAMK2B) [%],%Inh (CAMK2D) [%],%Inh (CAMK2G) [%],%Inh (CAMK4) [%],%Inh (CAMKK1) [%],%Inh (CAMKK2) [%],%Inh (CASK) [%],%Inh (CDC2L1) [%],%Inh (CDC2L2) [%],%Inh (CDC2L5) [%],%Inh (CDK11) [%],%Inh (CDK2) [%],%Inh (CDK3) [%],%Inh (CDK4-cyclinD1) [%],%Inh (CDK4-cyclinD3) [%],%Inh (CDK4) [%],%Inh (CDK5) [%],%Inh (CDK7) [%]
O=C(Nc1n[nH]c2cc(-c3ccoc3)ccc12)C1CC1 [SB-738481],0,8,0,14,25,0,2,18,0,0,0,29,0,76,51,14,3,0,17,71
CN1CCN(CCCNc2nccc(-c3c(-c4ccc(F)cc4)nn4cc(C(F)(F)F)ccc34)n2)CC1 [GW621581],5,0,0,0,0,0,0,0,0,0,0,0,0,0,0,0,0,0,0,0
Cc1cccc(Nc2nc(N[C@H]3CCNC3)ncc2C(N)=O)c1.Cl [GSK2197149],41,0,0,6,18,0,2,17,0,73,74,0,0,0,0,0,1,0,0,52
CC(=O)N1CCN(c2ccc(Nc3nccc(-c4sc(C(C)C)nc4-c4cccc(NS(=O)(=O)c5cccc(Cl)c5)c4)n3)cn2)CC1 [GSK1660437],34,0,0,0,0,0,0,0,0,0,0,21,0,97.1,98.6,79,4,76,100,59
O=C(O)C(F)(F)F.O=C(O)C(F)(F)F.O=c1[nH]ccc2nc(N[C@@H]3CCCNC3)nc(Nc3ccc(S(=O)(=O)N4CCOCC4)cc3)c12 [GSK2177277],88,100,99.9,54,54,95.6,94.2,57,2,0,17,0,0,88,88,98.1,99.8,62,90.8,99.6
CCCCc1nn2ncccc2c1-c1ccnc(Nc2ccc(N3CCN(C)CC3)cc2)n1 [GW684941],28,0,0,0,0,0,0,0,16,0,7,0,19,0,9,63,53,46,0,34
Cc1ccc(F)c(C(=O)Nc2cccc(-c3nn4ccccc4c3-c3ccnc(Nc4cccc(F)c4)n3)c2)c1F [GSK361061],26,5,0,8,15,11,17,14,19,0,23,0,14,11,17,0,0,3,4,0
Nc1n[nH]c2cnc(-c3ccccc3)cc12 [SB-642124],5,0,13,17,22,0,1,0,26,0,0,0,0,0,9,23,47,27,0,22
CN(C)Cc1ccc(-c2ccc3c(Nc4ccc(Oc5ccccn5)cc4)ccnc3c2)o1 [GW567148],27,0,0,0,15,0,0,0,0,0,0,0,0,0,0,0,0,25,0,62
COC(=O)Nc1nc2cc(Oc3ccc(NC(=O)Nc4cc(C(F)(F)F)ccc4F)cn3)ccc2[nH]1.Cl.Cl [GW681170],17,0,0,42,57,0,49,59,0,0,18,69,98.1,16,7,7,0,50,0,94.1
Cc1cccc(NC(=O)Nc2ccc(Oc3ncnc4ccn(C)c34)cc2)c1,0,0,0,0,0,0,0,0,0,0,0,0,77,0,2,0,0,0,15,0
Cl.NC(=O)c1cccc(Nc2nccc(Nc3ccc(Oc4c(Cl)cccc4Cl)c(Cl)c3)n2)c1 [GW659009],14,0,0,0,0,0,0,0,50,0,2,0,88,0,0,0,0,1,0,0
Cc1ccc(C(=O)N2CC[C@@H](O)C2)cc1-n1c(C)cc(OCc2ccc(F)cc2F)c(Br)c1=O,0,0,0,0,0,0,0,0,0,0,0,0,0,0,0,0,0,0,0,0
O=C(Nc1cccc(Oc2ccc3nc(NC(=O)C4CC4)cn3n2)c1)c1ccccc1C(F)(F)F,7,100,100,1,0,0,1,0,6,0,14,25,1,0,21,24,0,0,0,0
COc1ccc(Nc2nccc(NCCNC(=O)c3cc4ccccc4s3)n2)cc1 [GSK1379896],4,0,0,0,16,0,0,0,5,0,1,0,10,0,5,0,0,13,0,0
CN(C)S(=O)(=O)c1cc(-c2ccc3nccc(-c4cccc(S(N)(=O)=O)c4)c3c2)cnc1N [GSK1669921],40,1,0,3,8,0,48,47,4,0,3,0,54,0,9,0,0,0,0,58
COc1ccc(CNC(=O)NC2CCN(c3ccnc(Nc4ccc(F)cc4)n3)CC2)cc1 [GSK1379788],10,0,0,8,16,0,2,16,0,0,10,0,3,0,3,0,0,20,0,0
CN1CCN(Cc2cccc(-c3ccc4c(Nc5ccc(Oc6ccccc6)cc5)ccnc4c3)c2)CC1 [GW578342],27,1,0,5,10,0,0,0,1,0,16,0,0,0,2,0,0,34,0,5

# Reference: paper PMC5540273 (PLoS ONE, 2017)
